We go through 14 compounds from PubChem BioAssay (NCI).

Holding throughout (assay): NCI-60 one-dose screen, 48 h (100 = growth as untreated, 0 = no growth, -100 = all killed)
What all share (conditions): 10 µM

Assay [1] concerns T-47D breast.
Assay [2] concerns BT-549 breast.
The test system of assay [3] is MDA-MB-435 melanoma.
Assay [4] relates to SW-620 colon.
In assay [5] the test system is MCF7 breast.
Assay [6] concerns HCT-116 colon.
Assay [7] deals with HCC-2998 colon.
Assay [8] deals with KM12 colon.
Assay [9] concerns MDA-MB-468 breast.

The panel holds about 83,000 compounds, 20% with a hit somewhere; the sample as a whole holds those more often.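 Method: cells in 96-well plates; compound added at one concentration; 48 h incubation; percent growth measured; values under 10 scored active.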 Unmarked numbers belong to inactive results. Calls of active or inactive are those of the source.

Turning to `O=C(CNc1nc(-c2ccccc2)cs1)Nc1ccc(Cl)cc1[N+](=O)[O-]`, the growth is -32.6% (active) in assay [1]; -46.6% (active) in assay [2]; -5.51% (active) in assay [3]; -60.6% (active) in assay [4]; -59.3% (active) in assay [5]; -22.8% (active) in [6]. In addition, the results for the growth in assay [7], in assay [8] and in assay [9] were -93.4% (active), -0.339% (active) and -34.9% (active), respectively.
Take `COc1ccc(/C(C)=N/N=C2C(=O)N(C)c3ccc(Br)cc32)cc1S(N)(=O)=O`: the growth is 52.6% in [1]; 29.2% in [2]; 95.9% in assay [3]; 85.7% in assay [4]; 57.8% in [5]; 74.4% in [6]. In addition, the figures for the growth in [7], in assay [8] and in assay [9] were 98.3%, 97.8% and 70.2%, respectively.
Regarding `O=C(c1ccc([N+](=O)[O-])c([N+](=O)[O-])c1O)n1[nH]c(=O)c2ccccc2c1=O`, the growth was 49.8% in assay [1]; 51.2% in [2]; 53.7% in [3]; 35.7% in assay [4]; 30.5% in assay [5]; 30.1% in assay [6]. For the same compound, the values for the growth in [7], in assay [8] and in assay [9] were 106%, 72.3% and 0.114% (active), respectively.
Take `COc1nccnc1NS(=O)(=O)c1ccc(NC2=C(Cl)C(=O)c3nc(C)ccc3C2=O)cc1`: the growth in assay [1] was 101%; in assay [2], 101%; in [3], 103%; in assay [4], 115%; in assay [5], 108%; in assay [6] it was 92%. Besides, the growth is 103% in assay [7], 111% in assay [8] and 9.69% (active) in [9].
Take `COc1ccc2[nH]c(O)c(N=NC(=O)COc3ccc(NC(=O)Nc4ccc(Cl)c(Cl)c4)cc3)c2c1`: the growth in assay [1] is -72.1% (active); in assay [2], -20.6% (active); in assay [3], -88.8% (active); in [4], 3.28% (active); in [5], -26% (active); in [6], -42% (active). Besides, the growth in [7] is -67.4% (active); in assay [8], -31% (active); in assay [9], -57.8% (active).
With `CN1C(=O)/C(=C/c2ccc3ncsc3c2)NC1=NC12CC3CC(CC(O)(C3)C1)C2`, the growth in assay [1] was 11.7%; in [2], -39.9% (active); in assay [3] it was 27.4%; in assay [4], 5.62% (active); in assay [5] it was -20.1% (active); in assay [6], 17.3%. Further, the growth was 10.1% in [7], 10.4% in assay [8] and -5.71% (active) in assay [9].
`CC1CC(c2ccc(N(C)C)cc2)=NN1c1nc(O)c(C2=c3cc(Br)ccc3=NC2=O)s1` (stereo unspecified): the growth in [1] was 66.7%; in assay [2], 85%; in assay [3] it was 102%; in [4], 78.9%; in assay [5], 78.6%; in [6], 66.8%. For the same compound, the growth in assay [7] is 32.1%; in assay [8], 73.2%; in [9], 54.2%.
For the compound `COc1ccc(C(=O)/C=C/c2ccc(Cl)c(C(F)(F)F)c2)cc1S(N)(=O)=O`, the growth in assay [1] is -82.6% (active); in [2] it was -82.3% (active); in [3], -96.4% (active); in assay [4], -94.7% (active); in assay [5], -93.6% (active); in assay [6], -71.6% (active). In addition, the results for the growth in [7], in assay [8] and in assay [9] were -88.3% (active), -43.7% (active) and -93.4% (active), respectively.
As for `C=C1CCC2C3(C)COC(c4ccccc4F)OC3CCC2(C)C1C/C=C1/C(=O)OCC1O` (stereo unspecified), the growth was -50.4% (active) in assay [1]; -82.1% (active) in assay [2]; 4.59% (active) in [3]; -68.5% (active) in assay [4]; -26.5% (active) in assay [5]; -67.8% (active) in [6]. In addition, the growth in [7] is -73.5% (active); in assay [8], -82.3% (active); in assay [9], -22.6% (active).
With `Cc1ccc2nc(-c3ccc(-c4nnc(SCC(=O)Nc5ccc(Br)cc5)o4)cc3)[nH]c2c1`, the growth in assay [1] was 50.8%; in [2] it was 86.8%; in assay [3], 59.9%; in assay [4] it was 82.8%; in [5] it was 45.1%; in [6], 67.4%. Besides, the growth in assay [7] is 105%; in [8], 70.4%; in assay [9], 80.6%.
For the compound `O=C1c2ccccc2C(=O)c2c1c(C(=O)c1ccc(Cl)cc1)n1c2ccc2c3ccccc3ccc21`, the growth was 104% in [1]; 119% in [2]; 114% in assay [3]; 101% in assay [4]; 93% in [5]; 104% in assay [6]. For the same compound, the results for the growth in [7], in assay [8] and in [9] were 116%, 103% and 112%, respectively.
Take `CN(C)c1ccc(/C=C/c2nc3ccccc3c(=O)n2CC(=O)Nc2ccccc2)cc1`: the growth in [1] was 49.3%; in [2], -1.24% (active); in assay [3] it was 60.2%; in assay [4], 57.8%; in assay [5], 26%; in assay [6] it was 31.1%. The values for the growth in [7], in [8] and in assay [9] were 58.2%, 75.7% and -4.96% (active), respectively.
Take `COc1ccccc1[C@H]1C(C(=O)c2ccc(Cl)cc2)C2(N[C@@H]1c1ccccc1)C(=O)Nc1ccccc12` (stereo partly specified): the growth is 6.01% (active) in assay [1]; -22.7% (active) in [2]; -58.7% (active) in [3]; 5.84% (active) in assay [4]; -11.1% (active) in assay [5]; 0.0933% (active) in [6]. Moreover, the growth in [7] was -51.1% (active); in assay [8], -13.5% (active); in [9], -29.6% (active).
As for `CC(=O)c1ccc(NC(=O)NCn2c(=O)[nH]c3ccccc3c2=O)cc1`, the growth was 83% in assay [1]; 159% in assay [2]; 99.6% in assay [3]; 101% in assay [4]; 83% in [5]; 110% in assay [6]. The growth in [7] was 112%; in assay [8], 103%; in assay [9], 92%.
